Cruzain inh noDet = inhibitors of Trypanosoma cruzi cruzain without detergent; 200,000 tested, 2.3% active; purified cruzain, Z-FR-AMC fluorescence, no detergent; Potency, µM, most hits filed as inhibitors; further: nearly all actives have a fitted effect of over 40% in size
Target sequence (P25779 123-467 limits assumed): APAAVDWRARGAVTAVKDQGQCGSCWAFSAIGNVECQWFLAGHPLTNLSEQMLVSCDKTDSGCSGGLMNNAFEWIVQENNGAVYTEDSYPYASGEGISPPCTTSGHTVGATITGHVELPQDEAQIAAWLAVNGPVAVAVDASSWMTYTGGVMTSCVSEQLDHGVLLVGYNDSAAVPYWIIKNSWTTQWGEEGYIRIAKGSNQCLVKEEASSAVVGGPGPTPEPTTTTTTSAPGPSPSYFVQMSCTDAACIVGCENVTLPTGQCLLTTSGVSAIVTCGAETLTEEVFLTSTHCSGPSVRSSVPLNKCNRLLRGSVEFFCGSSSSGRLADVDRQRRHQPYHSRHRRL
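Detergent-free condition (0.00005% Triton X-100) in acetate buffer pH 5.5 with DTT. 1.5 nM enzyme and compound were pre-mixed 15 min, then 2 uM Z-FR-AMC substrate added; reaction progress from fluorescence change between first and third reads (60 s).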
Cruzain inh Det = blocks cruzain activity in presence of Triton detergent; P25779; purified cruzain, Z-FR-AMC fluorescence, 0.01% Triton; Potency, µM, usual class: inhibitors; 200,000 tested, 0.43% active; further: nearly all actives have a fitted effect of over 40% in size
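Compounds were screened in titration against cruzain (1.5 nM) with 0.01% Triton X-100 to counter colloidal aggregation. Activity was the AMC fluorescence increase over 60 s after adding 2 uM Z-FR-AMC at pH 5.5.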
A number is an active result. An excerpt weighted towards active compounds, which were near 2.6% of everything screened. The call rests on the fitted dose curve; in most records, active means well fitted curve in the direction sought with a large enough effect; inconclusive means small, poorly fitted or top-dose-only effect, or another doubt; inactive means no such curve, though single readings can be large; an effect the other way counts as inactive or inconclusive.

What do the screens show for `CCOCCCn1c(=N)c(C(=O)NCc2ccccc2)cc2c(=O)n3ccccc3nc21`?
Cruzain inh noDet: inactive; Cruzain inh Det: inactive

How did Cc1ccc(NC(=O)c2ccc3c(O)c(S(=O)(=O)c4ccccc4)c(=O)[nH]c3c2)cc1Cl do in these assays?
Cruzain inh noDet: inactive; Cruzain inh Det: inactive

Results for Cc1c(Br)c([N+](=O)[O-])nn1CC(=O)Nc1sc2c(c1C(=O)OC(C)C)CCCC2 ?
Cruzain inh noDet: 13µM; Cruzain inh Det: inactive

How did O=C(CCCCCN1C(=O)c2cccc3cccc(c23)C1=O)NO do in these assays?
Cruzain inh noDet: inactive; Cruzain inh Det: inactive

How did COc1ccc(NC(=O)c2sc3cc(C(F)(F)F)cnc3c2-c2cccs2)cc1 do in these assays?
Cruzain inh noDet: inactive; Cruzain inh Det: inactive

What do the screens show for `Cc1ccc(C(=O)Nc2ccc(N3CCOCC3)cc2)cc1`?
Cruzain inh noDet: inactive; Cruzain inh Det: inactive

Results for COC(=O)c1cc(OC)c(OC)cc1NC(=O)CN1C(=O)c2ccccc2C1=O ?
Cruzain inh noDet: inconclusive; Cruzain inh Det: inactive

What do the screens show for `COc1ccc(CCNc2oc(/C=C/c3cc(OC)c(OC)c(OC)c3)nc2C#N)cc1OC`?
Cruzain inh noDet: inactive; Cruzain inh Det: inactive

Results for Cc1cccc(NC(=O)Cn2ncc3c4ccccc4n(Cc4ccccc4)c3c2=O)c1C ?
Cruzain inh noDet: inactive; Cruzain inh Det: inactive

How did O=C(COc1ccccc1)N(Cc1ccccc1)c1nc(-c2ccccc2)cs1 do in these assays?
Cruzain inh noDet: inconclusive; Cruzain inh Det: inactive

Results for Cc1cccc(CCNc2nc3ccccc3n3nnnc23)c1 ?
Cruzain inh noDet: inactive; Cruzain inh Det: inactive

What do the screens show for `CC(=O)N1c2ccc(S(=O)(=O)Nc3ccc(Cl)cc3C)cc2CC1C` (stereo not drawn)?
Cruzain inh noDet: inactive; Cruzain inh Det: inactive

How did CCC(C(=O)NC1CCCC1)N(C(=O)Cn1nnc(-c2cccs2)n1)c1cnc2ccccc2c1 (stereo not drawn) do in these assays?
Cruzain inh noDet: inactive; Cruzain inh Det: inactive

Results for CC(C)(C)C(=O)Cn1c(=O)n(-c2ccc(Cl)c(Cl)c2)c(=O)c2c3c(sc21)CCCC3 ?
Cruzain inh noDet: inactive; Cruzain inh Det: inactive

Results for COc1ccc(OC)c(NC(=O)c2cc(-c3cc(Cl)ccc3O)n[nH]2)c1 ?
Cruzain inh noDet: inconclusive; Cruzain inh Det: inactive

How did Cc1ccc(-c2nnn3c2nc(NCC(C)c2ccccc2)c2ccccc23)cc1 (stereo not drawn) do in these assays?
Cruzain inh noDet: 5µM; Cruzain inh Det: inactive

How did O=C(Nc1ccc(Br)cc1)c1cc(-c2cccs2)nc2ccccc12 do in these assays?
Cruzain inh noDet: inactive; Cruzain inh Det: inactive

Results for O=C(CNC(=O)c1ccccc1)OC(C(=O)c1ccccc1)c1ccccc1 (stereo not drawn) ?
Cruzain inh noDet: 4µM; Cruzain inh Det: 6.3µM

What do the screens show for `Cc1ccccc1-c1noc(-c2ccc(N3CCCC3)c([N+](=O)[O-])c2)n1`?
Cruzain inh noDet: inactive; Cruzain inh Det: inactive

Results for CCOc1ccc(CNC(=O)c2ccc3c(c2)c(C)c(C)n3Cc2ccc(Cl)cc2)cc1 ?
Cruzain inh noDet: 10µM; Cruzain inh Det: inactive

How did CC(=O)Nc1ccc(-c2csc(NC(=O)CCCc3cccs3)n2)cc1 do in these assays?
Cruzain inh noDet: 10µM; Cruzain inh Det: inactive

Results for C[C@@](O)(/C=C/[C@H]1CC=CC(=O)O1)[C@@H](C[C@@H](O)\C=C/C=C\C=C\CO)OP(=O)(O)O ?
Cruzain inh noDet: inactive; Cruzain inh Det: inactive

Results for Cc1cc2c(=O)n(Cc3ccco3)c(SCC(=O)c3ccc(Cl)s3)nc2s1 ?
Cruzain inh noDet: 25µM; Cruzain inh Det: inactive

Results for O=C(CN1C(=O)COc2ccc(S(=O)(=O)N3CCOCC3)cc21)NCc1ccc(Cl)cc1 ?
Cruzain inh noDet: inactive; Cruzain inh Det: inactive

How did CC(=O)Nc1ccc(NS(=O)(=O)c2c(C(=O)N3CCCCCC3)c(C)n(C)c2C)cc1 do in these assays?
Cruzain inh noDet: inactive; Cruzain inh Det: inactive

Results for Cc1nn(-c2ccccc2)c2sc(C(=O)OCn3nnc4ccccc4c3=O)cc12 ?
Cruzain inh noDet: 25µM; Cruzain inh Det: inactive

What do the screens show for `COc1ccccc1CNC(=O)CCCn1nc(C)c2sc3ccccc3c2c1=O`?
Cruzain inh noDet: 10µM; Cruzain inh Det: inactive

Results for Cc1ccc(CNC(=O)C2CCN(S(=O)(=O)c3c(C)noc3/C=C/c3ccccc3F)CC2)o1 ?
Cruzain inh noDet: inactive; Cruzain inh Det: inactive

What do the screens show for `Cc1ccc(-c2nnn(CC(=O)Nc3ccc(S(=O)(=O)N4CCC(C)CC4)cc3)n2)cc1`?
Cruzain inh noDet: 10µM; Cruzain inh Det: inactive

What do the screens show for `Cc1ccc(NC(=O)Cn2c(-c3cncs3)nc3ccccc32)cc1Br`?
Cruzain inh noDet: inactive; Cruzain inh Det: inactive

What do the screens show for `Cc1c(C)n(Cc2ccc(F)cc2)c2ccc(C(=O)Nc3ccc(Cl)cc3)cc12`?
Cruzain inh noDet: 25µM; Cruzain inh Det: inactive

Results for COc1ccc(C)cc1NC(=O)C1COc2ccccc2C1 (stereo not drawn) ?
Cruzain inh noDet: inactive; Cruzain inh Det: inactive

What do the screens show for `COc1ccc(NC(=O)c2c(F)cccc2F)cc1S(=O)(=O)Nc1ccc(Br)cc1`?
Cruzain inh noDet: 15.8µM; Cruzain inh Det: inactive

How did COc1ccc(Nc2nc(-c3cccs3)cs2)cc1 do in these assays?
Cruzain inh noDet: 15.8µM; Cruzain inh Det: inactive

How did Cc1ccc(OP(=O)(Oc2ccc(C)cc2)Oc2ccc(C)cc2)cc1 do in these assays?
Cruzain inh noDet: inactive; Cruzain inh Det: inactive

What do the screens show for `Cc1ccc(CNC(=O)c2ccc(CS(=O)(=O)c3ccccc3C)o2)cc1`?
Cruzain inh noDet: inactive; Cruzain inh Det: inactive

Results for COc1ccc(C(=O)Nc2cccc(OC)c2)cc1 ?
Cruzain inh noDet: inactive; Cruzain inh Det: inactive

What do the screens show for `Cc1oc(C)c2c(=O)cc(-c3ccc4c(c3)OCO4)cc(OC(=O)c3cccc(Br)c3)c12`?
Cruzain inh noDet: 25.1µM; Cruzain inh Det: inactive

How did COc1ccc(C)cc1NC(=O)C(=O)NCCc1sc(-c2ccc(Cl)cc2)nc1C do in these assays?
Cruzain inh noDet: inactive; Cruzain inh Det: inactive

How did CCc1ccc(-n2c(N3CCN(c4ccc(F)cc4)CC3)nc3ccccc3c2=O)cc1 do in these assays?
Cruzain inh noDet: inactive; Cruzain inh Det: inactive

How did CCS(=O)(=O)Nc1cc(-c2cn3ccc(C)cc3n2)ccc1C do in these assays?
Cruzain inh noDet: inactive; Cruzain inh Det: inactive

What do the screens show for `O=C(Nc1ccc2oc(=O)ccc2c1)c1cc2ccccc2o1`?
Cruzain inh noDet: inactive; Cruzain inh Det: inactive

How did CCn1cc(CNC(=O)c2cc(-c3ccc(C)cc3)nc3ccc(Br)cc23)c(C)n1 do in these assays?
Cruzain inh noDet: inconclusive; Cruzain inh Det: inactive

Results for Nc1c(C(=O)Nc2nc3ccccc3s2)sc2nc(-c3cccs3)ccc12 ?
Cruzain inh noDet: 7.94µM; Cruzain inh Det: inactive

How did Clc1ccc(/C=C/c2nc3ccccc3[nH]2)cc1 do in these assays?
Cruzain inh noDet: 16µM; Cruzain inh Det: inactive

What do the screens show for `COc1ccc(NC(=O)/C(C#N)=C/c2cc(C)n(-c3ccc(F)cc3)c2C)cc1`?
Cruzain inh noDet: inactive; Cruzain inh Det: inactive

How did CN1CCN(C(=O)C(=O)Nc2c3c(nn2-c2ccc(Cl)cc2)CSC3)CC1 do in these assays?
Cruzain inh noDet: inactive; Cruzain inh Det: inactive

High-throughput results (PubChem BioAssay)
